Results reported in PubChem BioAssay AID1159580 (chemical genetic matrix, 2015).
“And” between values parts separate entries of the source, which are not always exact repeats. Equal entries are not always repeated. Out of some 5,500 compounds screened, about 2,000 (36%) were called active. Inconclusive results (about 18%) are left out. Cut-off read from the data, not from the text of the source: active = normalized growth mostly below about 0.91 (no sharp cut-off); inconclusive = no clear call, values can overlap the other calls; inactive = mostly above about 0.92. The list shows a part of the results.

Assay: chemical genetic growth profiling, strain panel (AID 1159580);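 note: tested at 20 µM; growth read once vehicle control cultures reached saturation at 30 °C; 1 = growth at the plate median or of vehicle wells; lower values mean less growth of the strain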
Settings: S. cerevisiae deletion strains, growth OD

Measured: normalized growth

CNCCCC12CCC(c3ccccc31)c1ccccc12
active: locus YAL026C, strain drs2, stronger effect = lower value 0.768
inactive: locus YAL013W, strain DEP1, stronger effect = lower value 0.974 and 1.01 | locus YAL021C, strain ccr4, stronger effect = lower value 0.931 | locus YAL030W, strain snc1, stronger effect = lower value 0.999 | locus YAL040C, strain CLN3, stronger effect = lower value 1 | locus YBL061C, strain skt5, stronger effect = lower value 0.979 | locus YBR009C, strain hhf1, stronger effect = lower value 0.992 | locus YBR021W, strain FUR4, stronger effect = lower value 0.948 | locus YBR023C, strain chs3, stronger effect = lower value 0.957 | locus YBR171W, strain sec66, stronger effect = lower value 0.99 | locus YBR229C, strain ROT2, stronger effect = lower value 0.974 | locus YBR231C, strain swc5, stronger effect = lower value 0.956 | locus YBR279W, strain paf1, stronger effect = lower value 0.971 | locus YCL011C, strain gbp2, stronger effect = lower value 0.963 | locus YCL016C, strain dcc1, stronger effect = lower value 0.976 | locus YCL029C, strain bik1, stronger effect = lower value 0.994 | locus YCL061C, strain MRC1 (second series), stronger effect = lower value 0.999 | locus YCL069W, strain vba3, stronger effect = lower value 1.01 | locus YCR088W, strain abp1, stronger effect = lower value 0.998 | locus YDL005C, strain med2, stronger effect = lower value 0.972 | locus YDL035C, strain GPR1, stronger effect = lower value 0.998 | locus YDL040C, strain nat1, stronger effect = lower value 0.989 | locus YDL074C, strain BRE1, stronger effect = lower value 0.97 | locus YDL101C, strain DUN1, stronger effect = lower value 0.981 | locus YDL134C, strain PPH21, stronger effect = lower value 0.984 | locus YDL185W, strain tfp1, stronger effect = lower value 0.978 | locus YDL192W, strain arf1, stronger effect = lower value 0.991 | locus YDR001C, strain nth1, stronger effect = lower value 0.975 | locus YDR069C, strain doa4, stronger effect = lower value 0.918 | locus YDR101C, strain arx1, stronger effect = lower value 1.01 | locus YDR137W, strain rgp1, stronger effect = lower value 1.02 | locus YDR159W, strain sac3, stronger effect = lower value 0.95 | locus YDR162C, strain NBP2, stronger effect = lower value 0.996 | locus YDR195W, strain ref2 1.03 | locus YDR297W, strain sur2, stronger effect = lower value 0.975 | locus YDR318W, strain mcm21, stronger effect = lower value 0.973 | locus YDR334W, strain swr1, stronger effect = lower value 0.995 | locus YDR335W, strain msn5, stronger effect = lower value 0.982 | locus YDR363W, strain ESC2, stronger effect = lower value 1.01 | locus YDR388W, stronger effect = lower value 0.983 | locus YDR392W, strain spt3, stronger effect = lower value 0.999 | locus YDR502C, strain sam2, stronger effect = lower value 0.976 | locus YEL003W, strain gim4, stronger effect = lower value 0.978 | locus YEL037C, strain rad23, stronger effect = lower value 0.997 | locus YEL061C, strain CIN8 (second series), stronger effect = lower value 0.975 | locus YEL061C, strain CIN8, stronger effect = lower value 1.01 | locus YER002W, strain NOP16, stronger effect = lower value 1 | locus YER015W, strain faa2, stronger effect = lower value 0.978 | locus YER016W, strain bim1, stronger effect = lower value 0.996 | locus YER110C, stronger effect = lower value 0.989 | locus YER111C, strain swi4, stronger effect = lower value 0.995 | locus YER155C, strain BEM2 (second series), stronger effect = lower value 0.977 | locus YER155C, strain BEM2, stronger effect = lower value 1.01 | locus YER167W, strain BCK2, stronger effect = lower value 0.989 | locus YFR010W, strain ubp6, stronger effect = lower value 0.982 | locus YGL078C, strain dbp3, stronger effect = lower value 0.99 | locus YGL086W, strain mad1, stronger effect = lower value 0.969 | locus YGL167C, strain pmr1, stronger effect = lower value 1 | locus YGL173C, strain kem1, stronger effect = lower value 0.993 | locus YGL227W, strain vid30, stronger effect = lower value 1 | locus YGL240W, strain doc1, stronger effect = lower value 0.989 | locus YGL248W, strain PDE1, stronger effect = lower value 0.964 | locus YGL253W, strain hxk2, stronger effect = lower value 0.988 | locus YGR135W, strain pre9, stronger effect = lower value 0.94 | locus YGR229C, strain SMI1, stronger effect = lower value 0.941 and 0.953 | locus YGR252W, strain gcn5, stronger effect = lower value 0.841 | locus YHR013C, strain ard1, stronger effect = lower value 0.976 | locus YHR027C, strain rpn1, stronger effect = lower value 0.96 | locus YHR030C, strain SLT2, stronger effect = lower value 0.997 and 1.01 | locus YHR079C, strain IRE1 (second series), stronger effect = lower value 0.997 | locus YHR079C, strain IRE1, stronger effect = lower value 1.01 | locus YHR094C, strain hxt1, stronger effect = lower value 0.997 | locus YHR129C, strain ARP1, stronger effect = lower value 0.995 | locus YHR142W, strain chs7, stronger effect = lower value 0.91 | locus YHR200W, strain rpn10, stronger effect = lower value 0.991 | locus YIL066C, strain RNR3, stronger effect = lower value 0.992 | locus YIL073C, strain SPO22, stronger effect = lower value 0.918 | locus YIL125W, strain kgd1, stronger effect = lower value 0.981 | locus YIR030C, strain dcg1, stronger effect = lower value 0.99 | locus YJL092W, strain hpr5, stronger effect = lower value 0.971 | locus YJL095W, strain BCK1 (second series), stronger effect = lower value 0.973 | locus YJL095W, strain BCK1, stronger effect = lower value 0.941 and 0.998 | locus YJL115W, strain asf1, stronger effect = lower value 0.97 | locus YJL129C, strain trk1, stronger effect = lower value 1.01 | locus YJL134W, strain LCB3, stronger effect = lower value 0.982 | locus YJL154C, strain vps35, stronger effect = lower value 0.975 | locus YJL164C, strain tpk1, stronger effect = lower value 0.989 | locus YJL166W, strain qcr8, stronger effect = lower value 0.958 | locus YJL168C, strain set2, stronger effect = lower value 0.998 | locus YJL187C, strain SWE1 (second series), stronger effect = lower value 0.979 | locus YJL187C, strain SWE1, stronger effect = lower value 0.973 | locus YJR043C, strain POL32, stronger effect = lower value 1.01 | locus YJR066W, strain TOR1, stronger effect = lower value 0.949
